Data as given in PMC5540273 (PLoS ONE, 2017).

Tests used:
Settings in all cases: concentration: 1 μM,replicates: in singlicate; n = 1
NEK11 = system: NEK11
NEK1 = system: NEK1
NEK2 = system: NEK2
NEK3 = system: NEK3
NEK4 = system: NEK4
NEK5 = system: NEK5
NEK6 = system: NEK6
NEK7 = system: NEK7
NEK9 = system: NEK9
NIK = system: T1, NIK
T1 construct: gene MAP3K14

NIM1 = system: T2, NIM1
T2 construct: gene MGC42105

NLK = system: NLK
OSR1 = system: T3, OSR1
T3 construct: gene OXSR1

PAK1 = system: PAK1
PAK2 = system: PAK2
PAK3 = system: PAK3
PAK4 = system: PAK4
PAK6 = system: PAK6
PAK7 = system: PAK7
PCTK1 = system: T4, PCTK1
T4 construct: gene CDK16
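Note: KINOMEscan kinase panel screen.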

Compound | %Inh (NEK11) | %Inh (NEK1) | %Inh (NEK2) | %Inh (NEK3) | %Inh (NEK4) | %Inh (NEK5) | %Inh (NEK6) | %Inh (NEK7) | %Inh (NEK9) | %Inh (NIK) | %Inh (NIM1) | %Inh (NLK) | %Inh (OSR1) | %Inh (PAK1) | %Inh (PAK2) | %Inh (PAK3) | %Inh (PAK4) | %Inh (PAK6) | %Inh (PAK7) | %Inh (PCTK1)
O=C(Nc1ccccc1)c1cccc(Oc2ccc3nccn3n2)c1 | 20% | 0% | 2% | 17% | 0% | 12% | 0% | 0% | 0% | 34% | 1% | 0% | 0% | 0% | 0% | 5% | 0% | 9% | 0% | 0%
CNC(=O)c1ccccc1Nc1nc(Nc2cccc(CS(C)(=O)=O)c2)ncc1C.O=CO [GSK1520489] | 66% | 71% | 78% | 86% | 70% | 100% | 83% | 94.9% | 78% | 23% | 97.4% | 39% | 28% | 64% | 52% | 97.8% | 55% | 79% | 85% | 6%
O=C1NCCc2[nH]c(-c3ccncc3)cc21 | 0% | 0% | 0% | 18% | 0% | 2% | 29% | 0% | 0% | 44% | 45% | 22% | 3% | 38% | 40% | 42% | 14% | 17% | 0% | 0%
Nc1nccc(-c2ccc3c(N)n[nH]c3c2)n1 [GSK1034945] | 0% | 0% | 3% | 9% | 0% | 4% | 0% | 3% | 10% | 0% | 17% | 33% | 6% | 18% | 11% | 7% | 0% | 0% | 2% | 0%
CC(C(=O)NC1CCN(c2ccnc(Nc3ccc(F)cc3)n2)C1)c1ccc(Cl)cc1 (stereo not drawn) [GSK1379713] | 25% | 0% | 0% | 0% | 0% | 15% | 0% | 28% | 34% | 11% | 17% | 0% | 5% | 5% | 2% | 0% | 0% | 0% | 0% | 3%
NC(=O)Nc1sc(-c2ccc(F)cc2)cc1C(N)=O [GW789449] | 0% | 0% | 0% | 47% | 19% | 36% | 13% | 0% | 0% | 37% | 14% | 0% | 16% | 0% | 4% | 24% | 11% | 12% | 1% | 0%
C[C@@H](Oc1cc(-n2cnc3ccc(-c4ccncc4)cc32)sc1C(N)=O)c1ccccc1Cl [GSK483724] | 0% | 51% | 86% | 0% | 4% | 72% | 14% | 17% | 76% | 1% | 13% | 49% | 11% | 8% | 29% | 21% | 44% | 13% | 10% | 7%
CN1CCN(CCNc2nc3cc(Oc4ccc(NC(=O)Nc5cc(C(F)(F)F)ccc5F)cc4)ccc3[nH]2)CC1.Cl.Cl [GW768504] | 0% | 0% | 0% | 20% | 0% | 1% | 0% | 0% | 0% | 0% | 0% | 0% | 0% | 0% | 30% | 6% | 10% | 0% | 0% | 0%
NC(=O)c1ccc(-c2cc3ncnc(SCC(=O)O)c3s2)cc1 | 0% | 0% | 0% | 35% | 0% | 0% | 7% | 0% | 0% | 0% | 0% | 0% | 0% | 0% | 0% | 0% | 0% | 0% | 0% | 0%
C[C@@H]1CNc2c(sc3ccc4nc(-c5ccncc5)ccc4c23)C(=O)N1 | 0% | 0% | 0% | 30% | 0% | 0% | 3% | 5% | 0% | 90.3% | 0% | 0% | 9% | 0% | 5% | 9% | 24% | 9% | 0% | 0%
Cn1cc(-c2cccc3c(N)c(C(N)=O)nnc23)cn1 | 0% | 0% | 15% | 22% | 16% | 6% | 5% | 0% | 0% | 21% | 9% | 20% | 24% | 0% | 2% | 44% | 1% | 13% | 18% | 6%
COc1cc2ncn(-c3cc(OCC4CCCCC4)c(C(N)=O)s3)c2cc1OC [GSK204559] | 0% | 12% | 40% | 0% | 10% | 9% | 0% | 21% | 33% | 16% | 3% | 0% | 15% | 9% | 17% | 18% | 0% | 0% | 1% | 3%
O=c1[nH]cc(-c2ccc(O)cc2)c2sc(-c3ccncc3)cc12 [GSK1033723] | 23% | 0% | 0% | 0% | 0% | 17% | 0% | 0% | 18% | 0% | 4% | 11% | 3% | 14% | 5% | 11% | 0% | 4% | 5% | 1%
Cn1ccc2ncnc(Oc3ccc(NC(=O)Nc4cncc(C(F)(F)F)c4)c(Cl)c3)c21 | 0% | 0% | 0% | 13% | 0% | 0% | 0% | 0% | 0% | 0% | 0% | 9% | 0% | 25% | 0% | 0% | 1% | 0% | 0% | 0%
Cn1ccc2ncnc(Oc3ccc(NC(=O)Nc4ccnc(C(F)(F)F)c4)c(Cl)c3)c21 | 0% | 0% | 0% | 11% | 0% | 0% | 0% | 0% | 5% | 0% | 0% | 14% | 0% | 23% | 13% | 100% | 7% | 0% | 0% | 21%
O=C(NOCC1CC1)c1cc(Br)c(F)c(F)c1Nc1ccc(I)cc1Cl | 0% | 0% | 0% | 43% | 0% | 0% | 0% | 0% | 0% | 0% | 25% | 0% | 0% | 2% | 12% | 16% | 0% | 0% | 0% | 0%
COc1cccc(CNC(=O)NC2CCN(c3ccnc(Nc4cc(OC)c(OC)c(OC)c4)n3)C2)c1 (stereo not drawn) [GSK1379765] | 15% | 0% | 0% | 45% | 31% | 95.9% | 0% | 15% | 31% | 30% | 21% | 0% | 3% | 0% | 8% | 11% | 0% | 0% | 1% | 3%
COc1cc2c(Nc3ccc(NC(=O)c4ccccc4)cc3)ncnc2cc1OCCCN1CCOCC1 [GSK301329] | 0% | 0% | 0% | 0% | 22% | 0% | 0% | 0% | 13% | 9% | 16% | 7% | 20% | 0% | 3% | 30% | 0% | 5% | 0% | 3%
CC(C)c1nc(-c2cccc(NS(=O)(=O)c3ccccc3)c2)c(-c2ccnc(Nc3ccc4c(c3)CN(C)CC4)n2)s1 [GSK1649598] | 97.7% | 14% | 34% | 27% | 18% | 0% | 0% | 0% | 51% | 3% | 29% | 98.1% | 14% | 39% | 25% | 88% | 0% | 10% | 3% | 100%
C[C@@H]1CNc2c(sc3ccc4nc(-c5ccc(O)cc5)ccc4c23)C(=O)N1 | 0% | 0% | 0% | 20% | 0% | 0% | 38% | 11% | 8% | 84% | 26% | 8% | 0% | 20% | 32% | 0% | 9% | 17% | 0% | 0%
Cc1ccc(CC(=O)N2CCc3cc(-c4cn(C)c5ncnc(N)c45)ccc32)cc1 [GSK2634758] | 59% | 31% | 96.9% | 7% | 11% | 45% | 19% | 0% | 20% | 16% | 13% | 1% | 0% | 0% | 0% | 49% | 0% | 100% | 0% | 0%
